High-throughput results: PubChem BioAssay, National Center for Advancing Translational Sciences (NCATS)
IMPase cell inh = cell-permeable inhibitors of inositol monophosphatase (IMPase) | AID 901 | P97697 | CHO-M1 cells, IP1 accumulation, HTRF TR-FRET ratio | inhibition (IP1 accumulation), % at 46.1 µM | 120,000 tested, under 10 active; active = well fitted curve in the direction sought with a large enough effect in the signal ratio, not every such curve was filed as active; inconclusive = small, poorly fitted or top-dose-only effect, or a change in a side signal; inactive = no such curve, though single readings can be large or run the other way; the % refers to the signal ratio;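 note: cells stimulated with carbachol in lithium chloride buffer; plate controls were DMSO basal wells for no effect and reference inhibitor wells for full effect; higher means more IMPase inhibition seen as more IP1 and lower FRET ratio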
Target sequence (P97697 whole entry, looked up): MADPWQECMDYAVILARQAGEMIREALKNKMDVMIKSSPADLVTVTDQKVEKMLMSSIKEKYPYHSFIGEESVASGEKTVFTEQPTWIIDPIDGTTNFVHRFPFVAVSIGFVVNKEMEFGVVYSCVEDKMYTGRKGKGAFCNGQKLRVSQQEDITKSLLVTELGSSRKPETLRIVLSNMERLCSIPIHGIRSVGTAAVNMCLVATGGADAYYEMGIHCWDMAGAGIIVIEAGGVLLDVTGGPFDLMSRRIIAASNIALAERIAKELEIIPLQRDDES
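Cellular IMPase inhibition is scored as a rise in cytosolic IP1, detected by competitive TR-FRET between d2-labelled IP1 and a europium anti-IP1 antibody. M1-expressing CHO cells were stimulated with carbachol for 30 min at 37C, with lithium (50 mM LiCl) present in the buffer.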
ALDH1A1 block = ALDH1A1 (human) enzyme inhibition; Purified ALDH1A1, NADH fluorescence, propionaldehyde substrate; Potency, µM (top dose mostly 75.3 µM), for inactives: top-dose activity, negative = inhibition, usual class: inhibitors; 7.3% of 220,000 active; active = well fitted inhibition curve with a large enough effect, not every such curve was filed as active; inconclusive = small, poorly fitted or top-dose-only effect, or another doubt; inactive = no such curve, though single readings can be large or run the other way;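 note: potency is the fitted concentration of half-maximal effect; plate controls were no enzyme wells and a reference inhibitor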
Target sequence (P00352 whole entry, looked up): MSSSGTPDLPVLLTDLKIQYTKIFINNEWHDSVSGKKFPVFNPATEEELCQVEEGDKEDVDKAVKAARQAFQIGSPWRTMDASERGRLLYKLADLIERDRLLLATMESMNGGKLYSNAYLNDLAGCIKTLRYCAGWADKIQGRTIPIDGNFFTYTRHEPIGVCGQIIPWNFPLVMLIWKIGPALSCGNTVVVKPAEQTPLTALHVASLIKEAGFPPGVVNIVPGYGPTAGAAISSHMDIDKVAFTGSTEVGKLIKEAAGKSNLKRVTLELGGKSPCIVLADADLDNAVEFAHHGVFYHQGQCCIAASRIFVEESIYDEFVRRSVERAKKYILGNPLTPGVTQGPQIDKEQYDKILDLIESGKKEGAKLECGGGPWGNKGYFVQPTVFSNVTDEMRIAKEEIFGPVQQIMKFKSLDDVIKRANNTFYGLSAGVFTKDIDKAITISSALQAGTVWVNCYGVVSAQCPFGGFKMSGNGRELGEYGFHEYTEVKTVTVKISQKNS
IMPase Li inh = cell-permeable IMPase inhibitors with lithium potentiation. 0.35% of 210,000 active. AID 1457. CHO-M1 cells, IP1 TR-FRET (IP-One), carbachol + lithium. Potency, µM (highest dose often 59.4 µM), for inactives: at the top dose activity, negative = IMPase inhibition, hits mostly inhibitors;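 note: IP1 builds up when IMPase is blocked and the TR-FRET signal falls; potency is the fitted concentration of half-maximal effect; plate controls were basal vehicle for no effect and high inhibitor control for full effect; nearly all actives have a fitted effect of over 50% in size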
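Concentration–response in CHO-M1 cells, lithium-potentiated; 30 min at 37C. IP1 detected by competitive TR-FRET after 10 min lysis at RT. Hill-fitted AC50.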
HPGD block = HPGD (human) dehydrogenase inhibition; 4.3% of 150,000 active; AID 894; P15428; purified HPGD, NADH fluorescence kinetic, PGE2 substrate; Potency, µM, without a hit: top-dose activity change, negative = inhibition, hits mostly inhibitors; active = well fitted inhibition curve with a large enough effect, not every such curve was filed as active; inconclusive = small, poorly fitted or top-dose-only effect, or another doubt; inactive = no such curve, though single readings can be large or run the other way; note: potency is the fitted concentration of half-maximal effect
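20 nM HPGD preincubated 15 min at room temperature with compound in 50 mM Tris-HCl pH 8, 0.01% Tween 20. Started with 1 mM NAD+ and 30 uM prostaglandin E2; NADH fluorescence (360/450 nm) read 5 times over 30-s intervals, last minus first.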
12-hLO inh = 12-hLO (ALOX12) enzyme inhibition; Potency, µM (series often up to 57.1 µM), without a hit: at the highest dose activity change, negative = inhibition, hits mostly inhibitors; purified 12-hLO, xylenol orange hydroperoxide absorbance; P18054; 0.12% of 150,000 active; note: potency is the fitted concentration of half-maximal effect; nearly all actives have a fitted effect of over 55% in size
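Hydroperoxide formation by human 12-lipoxygenase from 40 uM arachidonic acid was followed colorimetrically via ferric-xylenol orange complex, using the 573/405 nm absorbance ratio. Enzyme concentration was 150 nM, with 30 min reaction at room temperature.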
PNC inhibitor = inhibitors of perinucleolar compartment assembly; PC3M PTB-GFP, PNC prevalence imaging, 16 h; hits give low values; 3.1% of 140,000 active; AID 2417; activity change (PNC), negative = inhibition, % at 10 µM;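 active = readout at or below -70, meaning at least 70% loss of cells showing the perinucleolar compartment, a nuclear body marking cancer cells; inconclusive = readout between -30 and a set limit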;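 note: plate controls were DMSO wells for no effect and camptothecin positive control wells for full effect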
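Compounds are pinned in duplicate onto adhered PC3M cells stably expressing GFP-tagged PTB and incubated 16 h at 37 C. Cells are then fixed, nuclei stained with Hoechst, and PNC-positive cells counted.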
The depositor's hits bear a star; ? = inconclusive; · = not tested or not shown; [ ] = dose if it differs, or a comment. Most compounds without a hit are left out; they make up all but 11% or so of the library. Unless noted, calls come from the whole dose curve; as a rule, active = well fitted curve in the direction sought with a large enough effect; inconclusive = small, poorly fitted or top-dose-only effect, or another doubt; inactive = no such curve, though single readings can be large; an effect the other way counts as inactive or inconclusive. Unless noted, % is set by controls: 0 for no effect and ±100 for the full control effect.

SMILES	IMPase cell inh	ALDH1A1 block	IMPase Li inh	HPGD block	12-hLO inh	PNC inhibitor
CN(CC(CC(=O)Nc1nncs1)c1ccccc1)S(=O)(=O)c1ccccc1 (configuration not stated)	13	8.9µM*	4%[38.3 µM]	-4%	-4%	-20
NC(=S)N/N=C/c1coc2cc(Br)ccc2c1=O	·	2µM*	·	·	·	·
O=[N+]([O-])c1cc2cccnc2c2ncccc12	·	23%	·	·	·	·
CCOC(=O)/C(C#N)=C/c1ccc(OC)c(OC)c1	-3	?	-8%[38.3 µM]	-3%	-8%	-10
Cc1cc(N2CCCCC2)nc(SCc2ccc(C#N)cc2)n1	16	1.3µM*	25%[38.3 µM]	-20%	-6%	1
Cc1ccc(/C=N/NC(=O)NC2CCCCC2)o1	·	3.5µM*	30%	·	·	·
O=C(/C=C/c1ccco1)Nc1ccc(C(=O)N2CCOCC2)cc1	·	?	2%	18µM*	0%	14
O=C1Nc2ccc(Cl)cc2C(C#CC2CC2)(C(F)(F)F)O1 (configuration not stated)	·	5%	3%	-8%	-10%[0.00818 µM]	·
O=C(CCCSc1nc2ccccc2[nH]1)Nc1nnc(-c2ccccc2)o1	5	0%	-12%[38.3 µM]	-17%	-9%	63
C1CCCNCC1	·	22µM*	8%	-11%	-2%	·
O=C(O)C=C1CCN(c2ncc(C(F)(F)F)cc2Cl)CC1	2	12%	-6%[38.3 µM]	-5%	0%	53
COc1ccc(-n2c(C)cc(-c3csc(N)n3)c2C)cc1	6	25µM*	2%	-12%	-6%	23
CS(=O)(=O)c1ccc(Cl)c(NC(=O)CCl)c1	·	3.2µM*	-6%	·	·	·
COc1ccc(Cl)cc1NC(=O)C1CCCN(S(=O)(=O)c2cccc3nonc23)C1 (configuration not stated)	-6	-5%	1%	-18%	2%	-100*
CCNC(=O)N1CCCC(C(=O)c2ccc(OC)c(OC)c2)C1 (configuration not stated)	·	1%	0%	·	·	·
COc1ccc(Cl)cc1NC(=O)CSC1=Nc2ccccc2C2=NC(CC(=O)NCc3cccs3)C(=O)N12 (configuration not stated)	17	·	·	·	·	·
CCNc1ncc2nc(CCc3ccccc3)c(=O)n(C[C@H]3CCCO3)c2n1	·	?	0%	·	·	·
COc1cc(C(=O)Nc2ccc3oc(-c4ccccc4)nc3c2)cc(OC)c1OC	-12	·	·	·	·	·
COc1ccc(Cl)cc1Nc1cc(C)nc2nc(C)nn12	·	-3%	-1%	3.5µM*	2%	26
CC1(C)S[C@@H]2[C@H](NC(=O)COc3ccccc3)C(=O)N2[C@H]1C(=O)O	·	0%	2%	-9%	-2%[0.00818 µM]	·
CC(C)[C@@H](CC(=O)N[C@@H]1CCNC[C@H]1C(=O)N[C@H](CC(=O)N[C@@H](CCC(=O)O)CC(=O)O)Cc1c[nH]c2ccccc12)NC(=O)C[C@H](Cc1c[nH]c2ccccc12)NC(=O)[C@@H]1CCCC[C@H]1N	·	-8%	6%	-6%	1%	·
Cc1cccc(-c2nnc(SCC(=O)C(C)(C)C)n2C)c1	·	11µM*	·	·	·	·
COc1cc(C2c3c(oc4ccccc4c3=O)C(=O)N2Cc2ccncc2)ccc1O (configuration not stated)	9	25µM*	2%[38.3 µM]	-12%	-5%	-8
CC(C(=O)O)c1ccc(C(=O)c2cccs2)cc1 (configuration not stated)	·	?	?	?	0%	·
Cc1nnc(NC(=O)C2CCN(c3nnnn3-c3ccccc3)CC2)s1	5	20µM*	-4%[38.3 µM]	-6%	-5%	-9
SMILES	IMPase cell inh	ALDH1A1 block	IMPase Li inh	HPGD block	12-hLO inh	PNC inhibitor
O=C1OCCC1Sc1nc2ccccc2c(=O)n1Cc1ccccc1 (configuration not stated)	·	?	3%	·	·	·
c1ccc(-c2nc3cnccn3c2Nc2ccc3c(c2)OCCO3)cc1	9	0%	12%	-19%	-3%	53
O=C(Nc1ccccc1)N1CCCC2(CCN(C(=O)c3cccc(F)c3)CC2)C1	·	-1%	12%	-6%	5%	·
Cc1ccccc1-c1cc(N(C)Cc2ccco2)ncn1	·	?	0%	·	·	·
c1ccc(-c2cnc(-c3cccnc3)o2)cc1	-2	?	-4%[38.3 µM]	?	-2%	-84*
N#CC(C#N)=C1C=C2C=C(N3CCOCC3)CCC2CC1 (configuration not stated)	·	3%	38%	·	·	·
CC1C(=O)CCC2[C@]1(C)CCC1[C@]2(C)CC[C@@]2(C)C3CC(C)(C)CC[C@]3(C)CC[C@@]12C (some centres not stated)	·	3%	34%	-1%	-1%	·
Cc1nc2cc(C(=O)N3CCc4ccccc43)ccc2n1-c1ccc(F)c(F)c1	·	?	9%	14µM*	6%	41
COc1ccc(OC)c(NC(=O)CCCN2C(=O)C3C4C=CC(C4)C3C2=O)c1 (configuration not stated)	-9	?	-9%[38.3 µM]	-11%	0%	27
COc1ccc(/C(O)=C2/C(=O)C(=O)N(Cc3ccco3)C2c2cccs2)cc1 (configuration not stated)	3	6%	-6%[38.3 µM]	3%	-8%	-9
Cc1ccc(NC(=O)Cn2c(O)c(N=NC(=O)c3ccncc3)c3ccccc32)cc1	·	4.5µM*	3%	·	·	·
COCc1cc(=O)[nH]c(Nc2nc(C)c3ccccc3n2)n1	7	20µM*	25%[38.3 µM]	-16%	10%	-23
COc1ccc(-c2c(C)nn3c(N)c(C#N)cnc23)cc1OC	·	-11%	10%	·	·	·
COc1ccc(/C=C(\C#N)C(N)=O)cc1OC	·	-7%[13.5 µM]	2%	-4%	-1%[11.4 µM]	·
COC(=O)C1=C(C)Nc2nnnn2C1c1ccccc1Cl (configuration not stated)	-14	2.5µM*	-1%	-9%	4%	?
O=C(CCCN1C(=O)CCC1=O)Nc1ccc2c(c1)OCCO2	-11	?	8%[38.3 µM]	-9%	-4%	-12
CCN(CC)S(=O)(=O)c1ccc(C)c(NC(=O)CSc2nc3ccccc3[nH]2)c1	·	?	9%	-3%	-3%	-92*
Cc1cccc(CN2CCN(CC(=O)NCc3ccc(Cl)cc3)C2=O)c1	-5	·	·	·	·	·
Cc1nn(C)cc1/C=N/O	-11	5%	-11%[38.3 µM]	-3%	0%	2
Cn1c(=S)[nH]c(=O)c2ncc(=O)[nH]c21	·	7%	-9%	·	·	·
COCCNC(=O)C(c1ccc(F)cc1)N(CCOC)C(=O)CCC(=O)Nc1nccs1 (configuration not stated)	2	7%	18%[38.3 µM]	-1%	4%	-108*
CSCCC(NC(=O)c1ccccc1)C(=O)OCC(=O)c1ccc[nH]1 (configuration not stated)	·	2%	1%	-3%	2%	9
